These results are taken from PubChem BioAssay AID1671202 (University of Kansas High Throughput Screening Laboratory, 2021).

Where “and” joins values, the source holds several entries; their conditions need not be identical. Equal values may be shown once. Screen size: about 190,000 compounds; about 6,900 (3.6%) were called active. For the sample, actives were picked, then their nearest neighbours and some compounds at random. Unmarked numbers belong to inactive results. Cut-off read from the data, not from the text of the source: active = inhibition above about 50%; inactive = the rest.

The target of the test is Huntingtin (Homo sapiens) (UniProt P42858). As to the kind of experiment: mutant huntingtin-calmodulin interaction inhibitors – biochemical, AlphaScreen, primary screen (AID 1671202).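 Note: 0% = both proteins with DMSO and 100% = one protein alone.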 The conditions noted are these: AlphaScreen His-mHTT/GST-CaM binding, luminescence; at 15 µM, hits give high values. In general terms: Alpha assays give light when donor and acceptor beads are brought close together.
Chain of Huntingtin (Homo sapiens) (P42858 whole entry, looked up, stated change not applied): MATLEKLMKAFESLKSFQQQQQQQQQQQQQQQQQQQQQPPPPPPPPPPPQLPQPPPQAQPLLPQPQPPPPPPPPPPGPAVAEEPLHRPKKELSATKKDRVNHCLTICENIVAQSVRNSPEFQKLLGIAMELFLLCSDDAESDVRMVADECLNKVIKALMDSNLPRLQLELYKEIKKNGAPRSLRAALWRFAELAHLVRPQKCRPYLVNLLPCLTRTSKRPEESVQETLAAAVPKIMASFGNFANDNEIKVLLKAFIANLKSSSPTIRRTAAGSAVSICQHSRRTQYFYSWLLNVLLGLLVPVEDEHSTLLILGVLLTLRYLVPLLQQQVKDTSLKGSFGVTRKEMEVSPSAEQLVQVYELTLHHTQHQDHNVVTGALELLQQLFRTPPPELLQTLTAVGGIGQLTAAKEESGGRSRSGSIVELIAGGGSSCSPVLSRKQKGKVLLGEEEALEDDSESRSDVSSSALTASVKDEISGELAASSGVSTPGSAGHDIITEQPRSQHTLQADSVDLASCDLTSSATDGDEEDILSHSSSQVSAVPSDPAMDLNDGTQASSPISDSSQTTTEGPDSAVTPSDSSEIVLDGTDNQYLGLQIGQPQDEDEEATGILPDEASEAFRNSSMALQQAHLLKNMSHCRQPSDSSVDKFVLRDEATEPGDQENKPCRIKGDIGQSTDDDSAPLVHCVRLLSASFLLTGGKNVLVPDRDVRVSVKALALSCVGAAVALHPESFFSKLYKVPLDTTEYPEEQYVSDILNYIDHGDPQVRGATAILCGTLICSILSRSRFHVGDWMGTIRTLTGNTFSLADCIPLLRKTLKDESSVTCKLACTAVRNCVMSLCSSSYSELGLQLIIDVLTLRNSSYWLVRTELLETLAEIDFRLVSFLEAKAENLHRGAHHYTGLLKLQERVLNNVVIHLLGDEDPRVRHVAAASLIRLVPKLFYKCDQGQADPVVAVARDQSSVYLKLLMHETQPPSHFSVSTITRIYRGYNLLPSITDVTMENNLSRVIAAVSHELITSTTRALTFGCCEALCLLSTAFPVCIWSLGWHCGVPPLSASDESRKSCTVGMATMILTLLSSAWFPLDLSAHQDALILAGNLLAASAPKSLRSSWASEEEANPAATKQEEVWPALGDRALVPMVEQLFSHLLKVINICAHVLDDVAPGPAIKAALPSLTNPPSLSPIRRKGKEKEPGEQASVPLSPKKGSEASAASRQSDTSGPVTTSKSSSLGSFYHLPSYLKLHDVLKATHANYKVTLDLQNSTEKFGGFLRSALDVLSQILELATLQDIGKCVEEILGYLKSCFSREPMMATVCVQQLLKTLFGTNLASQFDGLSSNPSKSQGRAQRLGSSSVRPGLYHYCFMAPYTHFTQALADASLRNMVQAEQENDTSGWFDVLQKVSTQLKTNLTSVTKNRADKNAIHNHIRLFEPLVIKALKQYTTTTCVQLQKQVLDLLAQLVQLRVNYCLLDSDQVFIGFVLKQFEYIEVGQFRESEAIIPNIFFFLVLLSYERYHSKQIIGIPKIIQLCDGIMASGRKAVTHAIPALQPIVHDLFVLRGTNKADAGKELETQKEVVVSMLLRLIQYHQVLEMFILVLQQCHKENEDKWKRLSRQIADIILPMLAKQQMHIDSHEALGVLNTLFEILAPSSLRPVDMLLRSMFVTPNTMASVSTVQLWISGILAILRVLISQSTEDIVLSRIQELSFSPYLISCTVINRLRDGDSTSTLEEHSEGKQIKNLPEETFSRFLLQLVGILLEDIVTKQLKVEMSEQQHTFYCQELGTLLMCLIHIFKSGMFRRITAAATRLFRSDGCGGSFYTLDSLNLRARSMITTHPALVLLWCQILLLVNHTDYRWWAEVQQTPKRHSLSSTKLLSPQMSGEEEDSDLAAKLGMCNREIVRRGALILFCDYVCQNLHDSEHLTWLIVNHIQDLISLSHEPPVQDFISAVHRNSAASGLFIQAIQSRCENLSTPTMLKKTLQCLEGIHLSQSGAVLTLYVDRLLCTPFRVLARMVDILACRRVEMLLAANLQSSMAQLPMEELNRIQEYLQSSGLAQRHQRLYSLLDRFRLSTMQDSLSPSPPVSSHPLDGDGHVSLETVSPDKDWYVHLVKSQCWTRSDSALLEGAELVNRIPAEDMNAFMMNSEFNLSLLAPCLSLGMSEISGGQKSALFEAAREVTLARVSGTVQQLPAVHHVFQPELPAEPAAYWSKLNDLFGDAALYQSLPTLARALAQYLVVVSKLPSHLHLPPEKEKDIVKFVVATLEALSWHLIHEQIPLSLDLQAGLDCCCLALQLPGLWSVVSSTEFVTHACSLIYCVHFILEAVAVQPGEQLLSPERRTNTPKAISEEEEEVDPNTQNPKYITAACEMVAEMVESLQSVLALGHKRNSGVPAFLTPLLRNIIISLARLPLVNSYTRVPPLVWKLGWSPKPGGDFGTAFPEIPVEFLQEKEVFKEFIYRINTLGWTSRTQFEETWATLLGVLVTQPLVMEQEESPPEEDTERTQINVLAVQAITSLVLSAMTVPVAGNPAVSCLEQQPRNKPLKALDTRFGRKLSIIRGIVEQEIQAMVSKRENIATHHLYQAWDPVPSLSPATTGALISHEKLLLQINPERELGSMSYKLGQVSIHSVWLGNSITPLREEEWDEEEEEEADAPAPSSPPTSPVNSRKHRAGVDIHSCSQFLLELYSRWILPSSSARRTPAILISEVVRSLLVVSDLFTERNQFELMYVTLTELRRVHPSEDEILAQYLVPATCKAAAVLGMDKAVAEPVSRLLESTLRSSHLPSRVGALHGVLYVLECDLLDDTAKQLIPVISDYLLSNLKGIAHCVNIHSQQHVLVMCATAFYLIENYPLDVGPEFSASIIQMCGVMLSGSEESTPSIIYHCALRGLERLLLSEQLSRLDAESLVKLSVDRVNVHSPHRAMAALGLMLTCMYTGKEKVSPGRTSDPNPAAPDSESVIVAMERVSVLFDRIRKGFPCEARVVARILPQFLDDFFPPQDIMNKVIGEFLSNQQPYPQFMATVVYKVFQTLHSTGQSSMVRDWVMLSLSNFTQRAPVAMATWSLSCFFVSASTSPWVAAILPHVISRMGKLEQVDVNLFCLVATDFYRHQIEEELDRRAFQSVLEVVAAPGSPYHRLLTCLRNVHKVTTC
Broadly, the inhibition is the relative decrease from the control value, in per cent. Turning to `Cn1c(SCc2ccc([N+](=O)[O-])cc2)nnc1-c1cccs1`, the inhibition is 4%.
As for `COc1ccc2nc(SCC(=O)NCc3cccs3)[nH]c2c1`, the figure is -2%; as for `CCOc1ccc(C(=O)Nc2ccccc2I)cc1[N+](=O)[O-]`, 4.6%.
As for `COc1cccc(C2CC(c3ccc(C)cc3C)=NC3(CCN(C(C)=O)CC3)N2)c1O` (stereo not given), the figure is 7.51%.
Regarding `CCc1cc(C(=O)Nc2ccccc2)no1`, the inhibition was -4.5%.
As for `CC(C)N1C/C(=C\c2ccsc2)C(=O)/C(=C/c2ccsc2)C1`, the figure is 45%; as for `Cc1cc(-c2nnc(NC(=O)C3CC(=O)N(c4ccc(C)c(C)c4)C3)o2)n(C)n1` (stereo not given), 90.2% (active); as for `COc1ccccc1NC(=O)c1cc(S(=O)(=O)NCc2ccccc2Cl)ccc1F`, -3%.
Next, `CCCCN(CC)C(=O)c1c[nH]c2ccc(S(=O)(=O)Nc3ccccc3F)cc2c1=O`: 14%; `O=C(Nc1ccccc1[N+](=O)[O-])c1c(F)cccc1F`: 2.8%.
As for `CCCN1CCn2cc(C(=O)N3CCN(c4cccc(OC)c4)CC3)nc2C1`, the inhibition is 4.51%.
Next, `Cc1ccc(NC(=O)NCCC2CCN(S(=O)(=O)c3ccc(F)cc3)CC2)c(C)c1`: 42.8%; `O=c1oc2ccccc2cc1-c1csc(N=Cc2ccccc2O)n1`: 26%.
Next, `O=C(Nc1ccc(N2CCCCC2)nc1)C1CC1`: -1%; `Cc1ccc(N=Cc2ccc(Cl)cc2Cl)c(O)c1`: 12%; `O=C(NCCN1CCOCC1)Nc1cccc(Cl)c1`: -4%.
As for `Cc1ccsc1C1N(c2ccc(Cl)c(Cl)c2)C(=O)C2CCCN21` (stereo not given), the figure is 96.1% (active); as for `CN1CCN(c2nc3c(c(=O)[nH]c(=O)n3C)n2CC(=O)c2ccc(Cl)cc2)CC1`, -4%; as for `O=C(CSc1ncnc2c1[nH]c1ccccc12)N1CCc2ccccc2C1`, 0%.
Take `COc1ccc(N2C(=O)CSC2c2c(F)cccc2Cl)c(OC)c1` (stereo not given): the inhibition is 1%.
Next, `Cc1ccc(N2C(=O)CSC2c2ccccc2[N+](=O)[O-])cc1Cl` (stereo not given): 16%; `Cc1ccc(CN2CCCn3nc(C(=O)NCc4ccccc4Cl)cc3C2=O)cc1`: -2.01%; `COc1ccc(N2COc3ccc4c(=O)c(-c5ccccc5)coc4c3C2)c(OC)c1`: 75.6% (active).
As for `CCOC(=O)c1c(NC(=O)c2ccc([N+](=O)[O-])s2)sc2c1CCCC2`, the figure is -0.8%; as for `COc1ccc(C2=N/C(=C\c3cccc([N+](=O)[O-])c3)C(=O)O2)c(Br)c1`, 3%.
Next, `CC(=O)c1sc(NC(=O)c2ccccc2[N+](=O)[O-])nc1C`: -19.4%; `CCCn1ncc(N2CCC(C(=O)NCCCN3CCOCC3)CC2)cc1=O`: -2.54%; `Cc1nc(N)sc1-c1csc(Nc2ccc(O)cc2)n1`: 41.5%.
As to `CCNc1cc(Nc2ccccc2)c2c3c(onc13)-c1ccccc1C2=O`, the inhibition was 100% (active).
With `CCC(CC)C(=O)N1CCc2c(c(-c3nnc(-c4ccccc4Cl)o3)nn2C)C1`, the inhibition is 6.42%.
As for `Cc1cc2c(cc1C)NC1(C[C@H]3CCC(=O)N4CC[C@@H](C1)[C@@H]34)C(=NC(C)(C)CC(C)(C)C)N2` (stereo not given in full), the inhibition is 96.4% (active).
As for `Cc1ccc(NC(=O)N2CCCC(CC(=O)N3CCN(c4ccccc4F)CC3)C2)cc1` (stereo not given), the inhibition was 8.68%.
As for `CC(=O)NCCN1C(=O)C(=O)C(=C(O)c2ccc(Cl)cc2)C1c1ccc(Br)cc1` (stereo not given), the figure is -0.6%.
Consider `Cc1cc2c(N3CCC(C(=O)Nc4cccc(C(F)(F)F)c4)CC3)nccc2s1`, for which the inhibition is 80.9% (active).
As for `C=C(C)c1nc2ccc(Br)cc2c(=O)o1`, the figure is -3%.
As for `COc1ccc(C(=O)N2CCCC(c3ccnc(Nc4ccccc4)n3)C2)cc1` (stereo not given), the inhibition was 69.4% (active).
As to `Cn1c(C(=O)NCc2ccco2)cc2c1CCN(Cc1ccc(F)cc1)C2`, the inhibition was 40.4%.
As for `O=C(c1cccc(-n2cnnn2)c1)N1CCN(c2ccc(-c3cccs3)nn2)CC1`, the figure is 2.8%.
As for `Cc1cccc(NC(=O)c2ccc(F)c(S(=O)(=O)N3CCc4ccccc43)c2)c1`, the figure is -8%.
As for `Cc1cc(C2CCCN2C(=O)c2ccn(C)n2)no1` (stereo not given), the figure is -4.24%.
Regarding `c1ccc(-c2n[nH]c(C3CCCN(Cc4ccccn4)C3)n2)cc1` (stereo not given), the inhibition is 100% (active).
As for `Cc1cccc2nnc(N3CCC(C(=O)Nc4ccc(Cl)cc4)CC3)n12`, the figure is 3.32%; as for `Clc1ccc(C2=CC(c3ccccc3)n3ncnc3N2)cc1` (stereo not given), 1% and -2.22%.
On to `O=C(CNc1ccccc1-c1nc2ccccc2[nH]c1=O)NC1CCCCCCC1`, for which the inhibition was -7%.
As to `CC(=O)c1cccc(N=Cc2cc([N+](=O)[O-])ccc2O)c1`, the inhibition is 6%.
Regarding `Cc1nnc2cc(N3CCN(Cc4ccc(C(C)C)cc4)CC3)cnn12`, the inhibition is 63.7% (active).
Next, `O=C1NC(c2cccc([N+](=O)[O-])c2)C(=C(O)c2ccc(Br)cc2)C1=O` (stereo not given): 7.7%; `COc1cccc(C2CC(=O)C3=C(C2)Nc2ccccc2NC3c2cccc(F)c2)c1` (stereo not given): 25%; `COc1ccc(N2CCN(C(=O)CSCc3ccccc3)CC2)cc1`: 20.7%.
Take `O=C(CSc1nc(CC(=O)NCc2cccs2)cc(=O)[nH]1)NCc1ccco1`: the inhibition is 100% (active).
As to `CC(NC(=O)C1CCN(c2nccn3nc(-c4cccs4)cc23)CC1)c1ccccc1` (stereo not given), the inhibition is 59.4% (active).
As for `Cc1ccc(N2C(=O)C3C4c5ccccc5C(CO)(c5ccccc54)C3C2=O)cc1[N+](=O)[O-]` (stereo not given), the inhibition is 27%.
As for `COc1ccc2nc(NCCn3cccn3)sc2c1`, the figure is -1.7%; as for `CCc1ccc(OCC(O)CN2CCN(c3ccc(F)cc3)CC2)cc1` (stereo not given), 15.9%.
For `O=C(Cc1ccccc1F)N1CCOc2ccccc2C1`, the inhibition was 0.06%.
Regarding `CCCNC(=O)C1CN(C(=O)c2ccccc2F)CC1c1cccc(F)c1` (stereo not given), the inhibition is -5.9%.
As for `Cc1cc(C(=O)N2CCOCC2)c2cccc(-c3cccs3)c2n1`, the figure is -5.8%; as for `CCOc1cc(/C=C2\C(=O)ON=C2C)cc(Br)c1OCc1ccccc1F`, 51% (active); as for `O=C(C1c2ccccc2Oc2ccccc21)N1CCN(c2ccc([N+](=O)[O-])cc2)CC1`, -2.2%.
As for `CCN(CC)CCNC(=O)C1CCN(c2nnc3ccccn23)CC1`, the figure is 5.6%; as for `O=[N+]([O-])c1ccc(N2CCN(CC3CC4C=CC3C4)CC2)cc1` (stereo not given), 19.4%; as for `O=C1CSC(c2ccccc2[N+](=O)[O-])N1c1ccc(Oc2ccccc2)cc1` (stereo not given), 59% (active).
As for `CN1CCCc2cc(C(CNC(=O)C(=O)NC3CCCCC3)N(C)C)ccc21` (stereo not given), the figure is 5.1%; as for `Cn1nccc1C(=O)N1CCCC(c2n[nH]c(C3CC3)n2)C1` (stereo not given), 5.54%.
On to `CCOC(=O)C1CCc2sc(NC(=O)C3COCC(=O)N3Cc3ccccc3)nc21` (stereo not given), for which the inhibition is 64.1% (active).
Consider `OC(COCC12CC3CC(CC(C3)C1)C2)CN1CCc2ccccc2C1` (stereo not given), for which the inhibition was 35.2%.
Consider `Cn1nc(COc2ccccc2)c2c1CCN(C(=O)c1ccoc1)C2`, for which the inhibition was 3.9%.
For the compound `COc1cccc(NC(=O)c2cc3cc4cc(OC)ccc4nc3s2)c1`, the inhibition was 7%.
As for `COc1ccc(/C=C2\SC(=O)N(CN3CCOCC3)C2=O)cc1`, the figure is -4%; as for `Cc1ccc2c(c1)NC1(CCN(C(=O)c3ccccc3)CC1)c1cccn1-2`, 84.3% (active).
As for `O=C(Cc1ccccc1Cl)NCC1CCN(c2cc(-c3ccncc3)[nH]n2)CC1`, the figure is -5.18%.
As to `COc1cc(N2CN=c3s/c(=C\c4ccc([N+](=O)[O-])cc4)c(=O)n3C2)cc(OC)c1OC`, the inhibition is 49%.
Next, `Cc1cccc(NC(=O)c2cc3c(CO)cnc(C)c3oc2=Nc2ccc(Cl)cc2)c1`: -1%.
Next, `CCC(C)NC(=O)c1cn(CC(C)C)c(=O)c2c1c1ccccc1n2C` (stereo not given): -2%.
Regarding `COc1cc(OC)c2c(c1C(CCN1CCCCC1)c1ccc(N(C)C)cc1)OC(=O)CC2c1ccc(N(C)C)cc1` (stereo not given), the inhibition is 76.8% (active).
Next, `O=c1cc(-c2ccccc2F)oc2ccc(Cl)cc12`: -8.7%; `COc1ccc([N+](=O)[O-])cc1C1=N/C(=C/c2cccc(F)c2)C(=O)O1`: -5%.
Next, `COc1ccc(C2CC(=O)C3=C(C2)Nc2ccccc2NC3c2cc(F)ccc2F)cc1` (stereo not given): 23%.
Next, `CCc1ccc(/C=C2\C(=O)Nc3ccc(F)cc32)cc1`: 66% (active).
For the compound `O=C(CSCc1ccccc1Cl)NC1CCCCC1`, the inhibition is -5.4%.
As for `COc1cccc(/C=C(\C#N)c2nc3ccc(C)cc3[nH]2)c1OC`, the inhibition was 6.1%.
As for `O=C(Cc1cccs1)Nc1nnc(C2CC(=O)N(c3ccc(Cl)cc3)C2)o1` (stereo not given), the figure is 95.7% (active); as for `COc1ccc(C(=O)NCCc2nc3ccccc3n2Cc2ccccc2C)cc1OC`, 77% (active); as for `Cc1cc(C)nc(NC(=O)c2cccc(F)c2)c1`, -6.5%.
As for `Cc1cc(C)nc(SCC(=O)c2ccc(Cl)cc2)n1`, the figure is 1.3%.
